Data on seven molecules can be found in PubChem BioAssay (NCI).

Test systems include NCI-H23 lung; NCI-H322M lung; HOP-62 NSCLC; NCI-H460 lung; HOP-92 NSCLC; NCI-H522 lung; A549/ATCC NSCLC; 786-0 renal; COLO 205 colon; DU-145 prostate; K-562 leukemia; MALME-3M melanoma; MDA-MB-231 breast; RXF 393 renal; SF-268 CNS; SF-295 CNS; SF-539 CNS; UACC-257 melanoma; M14 melanoma; HCT-15 colon.
Holding throughout (experiment): NCI-60 one-dose screen, 48 h (100 = growth as untreated, 0 = no growth, -100 = all killed)
Details in all cases: 10 µM unless noted

Molecules are shown by their SMILES. About 83,000 compounds went through this panel and 20% of them were active in at least one assay; those are over-represented in the sample as a whole.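 For each line, cells grew in 96-well plates with the test compound present at a single concentration for 48 hours.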 Unmarked numbers belong to inactive results. Calls of active or inactive are those of the source. How the source made its calls: active means growth percent below 10; inactive means the rest.

As to `C[n+]1c2ccccc2nc2ccc(NCCO)cc21`, the growth in the experiment on NCI-H23 lung is 90.6%; in the experiment on NCI-H322M lung, 88.8%; with HOP-62 NSCLC, 98.1%; in the experiment with NCI-H460 lung, 86.8%; in the experiment on HOP-92 NSCLC, 30.9%; with NCI-H522 lung, 92.2%. Moreover, the growth in the experiment with A549/ATCC NSCLC was 86.2%; with 786-0 renal it was 80.8%; in the experiment with COLO 205 colon it was 68.8%; with DU-145 prostate it was 97.2%; in the experiment on K-562 leukemia, 68.2%; with MALME-3M melanoma it was 101%. Moreover, the growth is 77.2% in the experiment on MDA-MB-231 breast; 83.2% with RXF 393 renal; 63.7% with SF-268 CNS; 98.5% in the experiment on SF-295 CNS; 90.8% in the experiment on SF-539 CNS; 99.2% with UACC-257 melanoma. Further, the growth is 92.8% in the experiment with M14 melanoma and 93.8% in the experiment on HCT-15 colon.
For the molecule `O=C(Nc1ccccc1O)c1ccc(Oc2cccc(C(=O)Nc3ccccc3O)c2)cc1`, the growth in the experiment on NCI-H23 lung is 25.5%; in the experiment on NCI-H322M lung it was 25.9%; with HOP-62 NSCLC, 6.43% (active); with NCI-H460 lung, 1.59% (active); in the experiment on HOP-92 NSCLC, 31.4%; in the experiment on NCI-H522 lung, -16% (active). Further, the growth with A549/ATCC NSCLC was 7.58% (active); in the experiment with 786-0 renal, 3.76% (active); in the experiment on COLO 205 colon, 93.4%; with DU-145 prostate, 12.1%; in the experiment on K-562 leukemia, -29.1% (active); in the experiment with MALME-3M melanoma it was 13.6%. Also, the growth in the experiment with MDA-MB-231 breast was 32%; in the experiment on RXF 393 renal, 26.6%; in the experiment with SF-268 CNS, 0.105% (active); with SF-295 CNS, -28.5% (active); with SF-539 CNS, 7.4% (active); in the experiment with UACC-257 melanoma, 10.4%. Further, the growth was -44.5% (active) in the experiment on M14 melanoma and 32.2% with HCT-15 colon.
With `COc1ccc(C(=O)Nc2ccc3nc(N4CCCCC4)cc(C)c3c2)cc1OC`, the growth with NCI-H23 lung was 96.8%; with NCI-H322M lung it was 117%; in the experiment on HOP-62 NSCLC, 115%; with NCI-H460 lung, 51.9%; with HOP-92 NSCLC, 40.8%; with NCI-H522 lung it was 98.3%. The growth in the experiment with A549/ATCC NSCLC was 85.2%; with 786-0 renal, 85.4%; in the experiment on COLO 205 colon it was 95.9%; in the experiment on DU-145 prostate, 83.9%; in the experiment with K-562 leukemia, -18.6% (active); in the experiment on MALME-3M melanoma it was 64.8%. Besides, the growth was 48.3% with MDA-MB-231 breast; 92.3% with RXF 393 renal; 89.5% with SF-268 CNS; 48.6% in the experiment with SF-295 CNS; 82.2% with SF-539 CNS; 102% in the experiment on UACC-257 melanoma. Further, the figures for the growth with M14 melanoma and in the experiment with HCT-15 colon were 83.9% and 31.6%, respectively.
Regarding `COc1ccc(CSc2nnc(SCC(=O)Nc3ccc(Cl)cc3)s2)cc1`, the growth in the experiment on NCI-H23 lung was 80.5%; with NCI-H322M lung it was 65.4%; with HOP-62 NSCLC it was 89%; in the experiment with NCI-H460 lung it was 37.6%; in the experiment on HOP-92 NSCLC, 78%; in the experiment on NCI-H522 lung it was 67.7%. Further, the growth with A549/ATCC NSCLC was 62.4%; in the experiment with 786-0 renal it was 68.7%; in the experiment with COLO 205 colon, 56.1%; in the experiment on DU-145 prostate, 65.2%; in the experiment with K-562 leukemia it was 15.6%; in the experiment with MALME-3M melanoma, 121%. The growth with MDA-MB-231 breast is 72.1%; with RXF 393 renal it was 104%; with SF-268 CNS, 70.5%; in the experiment on SF-295 CNS it was -12.6% (active); with SF-539 CNS it was 86.6%; with UACC-257 melanoma, 99%. For the same molecule, the growth with M14 melanoma was 39.9%; in the experiment with HCT-15 colon, 48.1%.
Take `Cc1ccc(F)cc1NC(=O)c1cc(Cl)ccc1Nc1ccccc1`: the growth is 60.1% with NCI-H23 lung; 62.4% with NCI-H322M lung; 83.9% in the experiment on HOP-62 NSCLC; 40.2% in the experiment on NCI-H460 lung; 75.9% in the experiment on HOP-92 NSCLC; 47.7% in the experiment with NCI-H522 lung. Moreover, the growth in the experiment with A549/ATCC NSCLC is 42.3%; in the experiment with 786-0 renal, 68.1%; in the experiment on COLO 205 colon, 16%; in the experiment on DU-145 prostate it was 69.6%; in the experiment with K-562 leukemia, 22.3%; in the experiment with MALME-3M melanoma, 83%. Besides, the growth in the experiment with MDA-MB-231 breast is 69.7%; in the experiment on RXF 393 renal, 68.3%; in the experiment on SF-268 CNS, 55%; with SF-295 CNS, 13.7%; in the experiment on SF-539 CNS, 62.5%; in the experiment with UACC-257 melanoma, 65.7%. Besides, the growth in the experiment with M14 melanoma was 45.1%; in the experiment with HCT-15 colon it was 38.4%.
For `COc1cc(-c2c3c(cn2S(=O)(=O)c2ccccc2)-c2nc(N)sc2CC3)cc(OC)c1OC`, the growth in the experiment with NCI-H23 lung is 44%; in the experiment with NCI-H322M lung it was 41%; in the experiment on HOP-62 NSCLC, 53.5%; in the experiment with NCI-H460 lung, 6.37% (active); with HOP-92 NSCLC, 60.2%; in the experiment on NCI-H522 lung, 19.9%. The growth was 30.7% in the experiment on A549/ATCC NSCLC; 43.4% in the experiment on 786-0 renal; -1.14% (active) in the experiment on COLO 205 colon; 0.0609% (active) in the experiment with DU-145 prostate; 8.08% (active) with K-562 leukemia; 42.4% with MALME-3M melanoma. The growth is 19.3% in the experiment on MDA-MB-231 breast; 2.6% (active) in the experiment with RXF 393 renal; 40.7% in the experiment on SF-268 CNS; 11.2% in the experiment on SF-295 CNS; -31.8% (active) in the experiment with SF-539 CNS; 74% in the experiment with UACC-257 melanoma. The growth was 34.4% in the experiment with M14 melanoma and 27.5% with HCT-15 colon.
On to `O=C(Nc1ccc(N2CCNCC2)cc1)c1[nH]ncc1Nc1cc(Oc2ccccc2)ncn1`, for which the growth in the experiment with NCI-H23 lung is 20.6%; in the experiment with NCI-H322M lung it was -5.19% (active); in the experiment on HOP-62 NSCLC it was 3.29% (active); with NCI-H460 lung, -47.1% (active); in the experiment on HOP-92 NSCLC, -21% (active); with NCI-H522 lung, 8.05% (active). In addition, the growth is -49.8% (active) with A549/ATCC NSCLC; 2.25% (active) in the experiment with 786-0 renal; -49.1% (active) in the experiment on COLO 205 colon; 15.9% in the experiment with DU-145 prostate; 8.34% (active) in the experiment on K-562 leukemia; 58.4% with MALME-3M melanoma. The growth with MDA-MB-231 breast is -20.9% (active); in the experiment with RXF 393 renal, -89.2% (active); in the experiment on SF-268 CNS it was 35%; with SF-295 CNS, -70.2% (active); in the experiment on SF-539 CNS it was -46.2% (active); in the experiment with UACC-257 melanoma, 29.7%. The growth was 12.9% in the experiment on M14 melanoma and -35.9% (active) in the experiment on HCT-15 colon.
